# An excerpt weighted towards active compounds, which were near 11% of everything screened.
# SW480 rerep: DNA re-replication induction in SW480 cells; SW480 DNA re-replication, Hoechst DNA content imaging, 48 h; Potency, µM (doses to about 46.1 µM), inactives show top-dose re-replication activation, actives largely listed as activators; 1.8% of 340,000 active; also: potency is read from the fitted curve at half-maximal effect; % of control where 0% means no effect; nearly all actives have a fitted effect of over 55% in size
#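 Cells (250 per well) received 23 nL compound or DMSO by pin tool and were kept 48 hr at 37 C, 5% CO2. Nuclei were then stained with Hoechst for 40 min and scanned for DNA content.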
# MCF10A rereplic: DNA re-replication induction in MCF 10a cells | MCF 10A DNA re-replication, Hoechst nuclear intensity, 48 h | Potency, µM (series often up to 46.1 µM), inactives show top-dose activity, positive = re-replication, hits mostly activators | 2.9% of 350,000 active; also: potency is read from the fitted curve at half-maximal effect; % of control where 0% means no effect; nearly all actives have a fitted effect of over 50% in size
# RORgamma inh: inhibitors of mouse ROR gamma transcriptional activity; P51450; Drosophila S2 Gal4-RORgamma UAS-luciferase reporter, 20 h; Potency, µM (titrated, usually from 53.6 µM), for the others: at the highest dose activity change, negative = inhibition, most hits filed as inhibitors; 5.4% of 310,000 active; AID 2551; also: potency is read from the fitted curve at half-maximal effect; % is scaled to controls: 0 for no effect and ±100 for the full control effect; nearly all actives have a fitted effect of over 60% in size
# Target sequence (P51450 whole entry, looked up, the tested form may be a part): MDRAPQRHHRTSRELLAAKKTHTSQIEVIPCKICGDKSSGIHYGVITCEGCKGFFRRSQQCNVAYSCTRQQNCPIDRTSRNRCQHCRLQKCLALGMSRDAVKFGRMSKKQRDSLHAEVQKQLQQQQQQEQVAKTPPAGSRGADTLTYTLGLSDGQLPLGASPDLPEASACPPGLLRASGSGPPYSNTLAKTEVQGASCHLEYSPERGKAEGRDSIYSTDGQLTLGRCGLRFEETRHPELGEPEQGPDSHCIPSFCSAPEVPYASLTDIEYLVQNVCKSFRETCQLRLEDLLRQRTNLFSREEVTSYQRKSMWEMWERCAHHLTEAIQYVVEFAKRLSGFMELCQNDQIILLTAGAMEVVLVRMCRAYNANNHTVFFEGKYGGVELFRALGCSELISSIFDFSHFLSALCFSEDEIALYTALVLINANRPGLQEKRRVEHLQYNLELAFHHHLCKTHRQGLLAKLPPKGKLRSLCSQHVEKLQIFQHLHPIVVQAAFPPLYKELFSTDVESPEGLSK
#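 Schneider cells (Drosophila), stable Gal4 DBD–ROR gamma + UAS-luc; 1 hr cmpd preincubation; Cu2+ induction 700 uM final; 20 hr ambient; luminescence.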
# VP16 counter: counter-screen for ROR gamma inhibitors: Gal4-VP16 reporter; Drosophila S2 Gal4-VP16 UAS-luciferase, luminescence, 20 h; Potency, µM (top dose mostly 53.6 µM), without a hit: top-dose activity, negative = inhibition, most hits filed as inhibitors; 3.5% of 310,000 active; AID 2546;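 also: Gal4-VP16 expression switched on by copper sulfate through the metallothionein promoter; potency is read from the fitted curve at half-maximal effect; % is scaled to controls: 0 for no effect and ±100 for the full control effect; nearly all actives have a fitted effect of over 50% in size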
# IL-1B inflam inh: inhibitors of inflammasome signaling (IL-1 beta secretion); THP-1 LPS/ATP IL-1B secretion, AlphaLISA, 16 h; stronger effect = lower value; 4.7% of 360,000 active; AID 743279; activity change, % at 57.5 µM; in the data active = activity change below about -50%; inconclusive = mostly about -30% to -49%; also: % is scaled to controls: 0 for no effect and ±100 for the full control effect
#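 Secreted IL-1B measured by AlphaLISA bead assay after 16 h compound exposure of THP-1 cells; compounds (final up to 57.5 uM) added 1 h before LPS (250 ng/mL) and ATP (1.25 mM) stimulation; lower signal means less secretion.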
# Active calls of the source: *; ? = inconclusive; . = no result given; [ ] = dose if it differs, or a comment. Unless noted, calls follow the shape of the dose curve; as a rule, active = well fitted curve in the direction sought with a large enough effect; inconclusive = small, poorly fitted or top-dose-only effect, or another doubt; inactive = no such curve, though single readings can be large; an effect the other way counts as inactive or inconclusive.
SMILES,SW480 rerep,MCF10A rereplic,RORgamma inh,VP16 counter,IL-1B inflam inh
CC(C)c1cc(C(=O)NC2CCCc3c2cnn3-c2ccccc2F)no1 (configuration not stated),2.3%,-1.3%,-28.9%,11.2µM*,-4.2
COCc1cc(C)nc(SCC(=O)Nc2ccc(N3CCOCC3)cc2)c1C#N,-0.5%,-1.9%,5.3%,3.4%,-0.5
O=C(O)c1cc(Cl)ccc1-c1ccc(/C=C/c2cc(C(F)(F)F)[nH]c(=O)n2)o1,?,18.4µM*,15.7%,-2.9%,15.2
Clc1cccc(-c2ccc(CNCc3ccccn3)o2)c1,-12.0%,13.9%,11.2µM*,?,3.6
CN1CCN(C(=O)C[C@@H]2C[C@H]3c4cc(NC(=O)c5cccnc5)ccc4O[C@H]3[C@H](CO)O2)CC1,.,.,.,.,22.5
COc1ccccc1NS(=O)(=O)c1ccc(NN=C2CCCCC2)c([N+](=O)[O-])c1,11.8%,4.7%,?,-16.1%,0.0
CCOc1ccc(-c2nnc(SCC(=O)NC(C)(C)C)nc2-c2ccc(OCC)c(OC)c2)cc1OC,-2.7%,0.3%,12.0%,10.6%,2.8
S=C(NCCN(C1CCCCC1)C1CCCC1)Nc1cccc(Cl)c1,?,?,17.8µM*,?,.
NCCSc1c(-c2ccc(Cl)cc2)[nH]c2ccccc12,0.5%,?,7.2%,-0.6%,-64.8*
NC(=O)CCCn1c(C(=O)c2ccc(Cl)cc2)c2ccc([N+](=O)[O-])cc2[n+]1[O-],?,21.6%,.,.,-10.1
CCNc1ncc2nc(CCc3ccccc3)c(=O)n(-c3ccccc3)c2n1,.,.,-27.9%,-7.9%,.
Nc1c(N(Cc2ccccc2)C(=O)COc2ccc([N+](=O)[O-])cc2)c(=O)[nH]c(=O)n1Cc1ccccc1,?,?,.,.,41.9
C/C(=N\NC(=O)c1ccccc1O)C1CC1,16.4µM*,2.4%,?,7.2%,16.5
c1cc2c3c(cccc3c1)C(N1CCCCCC1)=N2,-0.7%,-7.6%,7.94µM*,?,4.7
O=C(Nc1nc(-c2ccccn2)cs1)c1ccc([N+](=O)[O-])o1,?,2.31µM*,?,?,40.9
C(=N\Nc1nc2ccccc2[nH]1)/c1ccccn1,?,-1.5%,0.562µM*,1.12µM*,109.7
N#Cc1nc(COc2ccc(Cl)cc2)oc1N1CCCCCC1,2.8%,0.4%,?,-2.9%,-58.5*
CCN1CCN(c2ccc(S(=O)(=O)N3CCCCC3)cc2NC(=O)COc2ccc(Cl)c(C)c2)CC1,16.4µM*,1.1%,0.1µM*,-26.8%,-12.2
CCC(CC)C(=O)Nc1cccc(C(=O)N2CCCCCC2)c1,?,20.6µM*,-15.2%,7.5%,6.4
O=S(=O)(Nc1ccccn1)c1ccc(C(F)(F)F)cc1Cl,20.6µM*,?,6.9%,2.8%,17.1
c1ccc(-c2noc(CN3CCN(C(c4ccccc4)c4ccccc4)CC3)n2)cc1,11.3%,?,14.7%,6.0%,-87.0*
Cc1c(C(=O)N/N=C/c2cccnc2)sc(=S)n1C,?,17.0%,-23.4%,2.3%,12.4
Fc1ccc(/C=N/NC2=Nc3cccc4cccc2c34)cc1,2.7%,16.4µM*,1.12µM*,?,-17.4
CC(=O)OC1CC2C(C)(C)C(=O)[C@@H]3OC3[C@@]2(C)C2CC[C@]3(C)C(=CC(=O)OC3c3ccoc3)[C@]12C (some centres not stated),.,.,8.9%,2.9%,.
Cc1cccc(COc2ccccc2C(=O)N(C)CC(=O)Nc2cccc(F)c2)c1,0.4%,-3.6%,.,.,-26.5
SMILES,SW480 rerep,MCF10A rereplic,RORgamma inh,VP16 counter,IL-1B inflam inh
Cc1c(/C=N/NC(N)=O)c2ccccn2c1C(=O)c1ccc(F)cc1,-3.7%,18.7%,2.2%,-13.3%,-70.1*
COc1cc2nc(SCc3ccc(F)cc3)n(Cc3cccs3)c(=N)c2cc1OC,-9.6%,23.7%,-0.7%,?,-2.5
CCCCn1nnnc1-c1nc2ccccc2[nH]c1=O,.,.,.,.,-20.3
Cc1cc(C)c2c(N)c(C(=O)N/N=C/c3cccnc3)sc2n1,?,16.4µM*,41.8%,-1.6%,.
CCCCn1c(-c2cccnc2)nc2cc3[nH]c(=O)c(C(C)C)nc3cc21,-3.9%,20.6%,17.9%,-4.5%,4.0
COC(=O)c1cc(COc2ccc3oc(C)c(C(=O)OC)c3c2)c(C)o1,18.4µM*,14.6µM*,10.8%,-2.7%,3.9
CCOC(=O)c1c(N)sc(N)c1C(=O)OCC,9.0%,0.3%,42.0%,3.7%,-71.0*
O=C(CCSc1ccc(Cl)cc1)N1CCN(S(=O)(=O)c2ccccc2)CC1,5.3%,?,.,.,-13.3
CO[C@H]1COC(=O)[C@@H](C)COC(=O)[C@@H](Cc2ccccc2)NC(=O)C/C=C\[C@H]1C,.,.,-18.4%[10 µM],-11.2%[10 µM],.
COc1ccc(S(=O)(=O)NCCOc2ccccc2)cc1-n1cnnn1,6.5%,-4.1%,3.6%,-0.4%,-50.2*
Cc1ccc(NC(=O)CN(Cc2ccco2)Cc2ccccc2O)cc1C,?,?,?,10.0%,-61.8*
O=Cc1cn(-c2ccccc2)nc1-c1cc2c(ccc3ccccc32)oc1=O,2.2%,2.91µM*,-12.3%,0.5%,30.6
Cc1ccc(-c2nc(-c3ccccc3)no2)cc1,-1.9%,-3.2%,10µM*,12.6µM*,27.3
Cc1cc(S(=O)(=O)NCc2cccs2)ccc1-n1cnnn1,-0.7%,-0.1%,11.1%,?,-15.4
Cc1ccsc1C(=O)NNC(=O)c1cccc(S(=O)(=O)N2CCCC2)c1,1.0%,-3.0%,.,.,2.2
O=C(CN1C(=O)c2cccc3cccc1c23)N1CCc2ccccc2C1,-1.4%,-5.2%,24.4%,2.6%,-13.8
O=C(NCC1COc2ccccc2O1)c1cccc(S(=O)(=O)NCc2ccccc2)c1 (configuration not stated),6.8%,4.8%,.,.,-24.5
CC(=O)c1ccc2c(c1)Cc1cc(C(C)=O)ccc1-2,-3.4%,-4.3%,?,-16.2%,-28.4
O=C1CC(c2cc(-c3ccccc3)no2)C1,-0.6%,1.2%,-4.3%,2.2%,10.6
COc1cc2c(cc1OC)CN(C(=O)c1cc(COc3ccccc3SC)on1)CC2,.,.,.,.,0.0
CC1CCC(NC(=O)C(Cc2ccccc2)n2cccc2)CC1 (configuration not stated),1.0%,2.5%,?,-20.7%,-26.4
Nc1cc(-c2ccc(Br)cc2)nn1Cc1ccccc1,26.9%,3.9%,?,1.8%,-68.8*
Cc1cccc(NC(=S)NC2CCN(Cc3ccccc3)CC2)c1C,?,4.7%,?,-87.6%,-8.1
O=C(c1ccccc1)C1CC=CCC1C(=O)c1ccccc1 (configuration not stated),4.7%,?,.,.,-15.8
O=C1Nc2ccc(Br)cc2/C1=C/C(=O)c1ccc2c(c1)OCO2,?,3.66µM*,11.2µM*,?,?
CCCC1=NN(C(=O)Cc2ccc([N+](=O)[O-])cc2)C(O)(C(F)(F)F)C1 (configuration not stated),3.1%,-22.4%,20µM*,?,0.0

# Screening data deposited in PubChem by National Center for Advancing Translational Sciences (NCATS).
